Among the data in PubChem BioAssay (NCI) are growth values, retold here.

SMILES strings stand for the structures. The panel holds about 83,000 compounds, 20% with a hit somewhere; the sample as a whole holds those more often.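 The endpoint reported here, percent growth, reads 100 for growth as untreated, 0 for no net growth and -100 for all cells dead.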 A number with no mark means an inactive call. Active and inactive are the calls of the source. Rule for the calls: active = growth percent below 10; inactive = the rest.

Common to all, as to assay: NCI-60 one-dose screen, 48 h (100 = growth as untreated, 0 = no growth, -100 = all killed)
Conditions in all cases: 10 µM unless noted

The subject of assay [1] is HCT-15 colon.
Assay [2] concerns HT29 colon.
Assay [3] deals with SNB-75 CNS.
The subject of assay [4] is SNB-19 CNS.
Assay [5] has as its system U251 CNS.
In assay [6] the test system is PC-3 prostate.
The test system of assay [7] is SK-MEL-5 melanoma.
Assay [8] has as its system UACC-62 melanoma.
In assay [9] the test system is LOX IMVI melanoma.
Assay [10] relates to SK-MEL-28 melanoma.
Assay [11] has as its system SK-MEL-2 melanoma.
In assay [12] the test system is EKVX NSCLC.
For assay [13], the system named is SN12C renal.
Assay [14] has as its system UO-31 renal.
The test system of assay [15] is TK-10 renal.
Assay [16] relates to ACHN renal.
Assay [17] concerns CAKI-1 renal.
Assay [18] concerns CCRF-CEM leukemia.
Assay [19] has as its system MOLT-4 leukemia.
Assay [20] concerns A498 renal.

Regarding `c1ccc2c(-c3c4ccsc4cc4[nH]c5ccccc5c34)c[nH]c2c1`, the growth in assay [1] was 24.7%; in [2], 8.87% (active); in assay [3], 20.3%; in assay [4], 48.5%; in assay [5], 38.7%; in assay [6], 36.1%. Further, the growth in assay [7] is 31.9%; in assay [8], 44.8%; in [9] it was 26.9%; in assay [10], 48.9%; in assay [11], 23.9%; in assay [12] it was 53.3%. For the same molecule, the growth was 50.1% in assay [13]; 40.1% in assay [14]; 76% in [15]; 43.3% in [16]; 34.5% in assay [17]; 19.8% in assay [18]. Also, the growth in assay [19] was 32.2%.

On to `COc1cc2nc(-c3ccc(C(F)(F)F)cc3)cc(OCCN3CCCC3)c2cc1OC`, for which the growth in assay [1] is 67.3%; in assay [2], 66.4%; in assay [3], 71.6%; in [4] it was 88.7%; in assay [5] it was 76.8%; in [6] it was 73.8%. In addition, the growth in assay [7] was 84.4%; in assay [8], 93.3%; in assay [9], 27%; in assay [10], 78.6%; in assay [11], 105%; in [12] it was 68.8%. The growth in assay [13] is 72.2%; in [14], 54.2%; in [15], 92.9%; in assay [16], 84.1%; in assay [17], 68.7%; in assay [18], 77.8%. Moreover, the growth in [19] was 74.2%.

Turning to `CC(O)(CO)c1ccccc1` (stereo unspecified), the growth is 97.8% in assay [1]; 102% in [2]; 92.5% in assay [3]; 98.3% in assay [4]; 101% in [5]; 91.7% in assay [6]. Also, the growth in assay [7] is 102%; in assay [8], 96%; in [9] it was 102%; in assay [10] it was 102%; in assay [11], 106%; in [12], 96.3%. Moreover, the growth in assay [13] is 98.8%; in assay [14], 91%; in assay [15], 110%; in assay [16], 95.2%; in assay [17] it was 104%; in [18], 113%. Also, the growth in assay [19] was 110%.

`CS(=O)(=O)c1ccc(-c2cc(-c3nnc(SCC(=O)Nc4ccc(C(=O)/C=C/c5ccc(Cl)cc5)cc4)n3-c3ccccc3)c3ccccc3n2)cc1`: the growth in [1] was 96.4%; in assay [2] it was 106%; in [3], 72.3%; in assay [4], 85.2%; in assay [5], 90.9%; in assay [6], 89.1%. Also, the growth in assay [7] is 95.7%; in assay [8], 80.2%; in [9], 92.2%; in [10] it was 103%; in assay [11] it was 107%; in assay [12] it was 94%. Besides, the growth in assay [13] was 91.3%; in assay [14] it was 72.5%; in [15], 99.3%; in assay [16] it was 97.6%; in [17], 86.2%; in [18], 99.6%. The growth in [19] was 90.5%.

Regarding `Cc1cn(-c2cc(C(=O)Nc3cccc(C#Cc4cccc5[nH]nc(N)c45)c3)cc(C(F)(F)F)c2)cn1`, the growth in [1] is 57.4%; in assay [2], 18.5%; in [3] it was 65.8%; in [4], 76.2%; in assay [5], 54.9%; in assay [6] it was 75.3%. Also, the growth was 24.2% in [7]; 12.2% in [8]; 11% in assay [9]; 15.8% in [10]; 5.21% (active) in assay [11]; 68% in [12]. In addition, the growth in assay [13] was 62.3%; in [14], 30.2%; in assay [15], 58.5%; in assay [16] it was 30.3%; in assay [17], 79.6%; in assay [18], 47.4%. The growth in assay [19] was 36.5%.

For `CCCCCCCCOC(=O)c1ccc(O)c(OC)c1`, the growth is 105% in assay [1]; 97.7% in assay [2]; 78.8% in assay [3]; 93.2% in assay [4]; 85.8% in [5]; 78% in [6]. In addition, the growth in assay [7] was 97.1%; in assay [8], 92%; in [9], 59.3%; in [10] it was 105%; in assay [11], 97.7%; in assay [12], 105%. Moreover, the growth is 85.8% in [13]; 50.8% in assay [14]; 98.6% in [15]; 103% in assay [16]; 91.9% in assay [17]; 1.05% (active) in assay [18]. Moreover, the growth in [19] is 12.9%.

Turning to `C=C(C)[C@@H]1CC[C@]2(CO)CC[C@]3(C)[C@H](CC[C@@H]4[C@@]5(C)CCCNC(C)(C)[C@@H]5CC[C@]43C)[C@@H]12`, the growth in assay [1] was 3.28% (active); in assay [2], 2.58% (active); in assay [3], 77.1%; in assay [4], 49.6%; in assay [5] it was 7.49% (active); in assay [6] it was 25.6%. In addition, the growth is -82.5% (active) in assay [7]; 43.2% in [8]; -57.7% (active) in assay [9]; -65.4% (active) in assay [10]; 78.8% in assay [11]; 63.3% in [12]. Moreover, the growth in assay [13] is 45.9%; in [14] it was 53.8%; in assay [15], 80.8%; in assay [16], 50.2%; in assay [17], 38.4%; in assay [18], 12.4%. Also, in assay [19], the growth was 4.4% (active).

For `CC(O)/C=C/C=C/C(O)CC/C=C/C(=O)NCC(C)(C)O` (stereo unspecified), the growth in [1] is 104%; in assay [2], 102%; in assay [3], 96.3%; in assay [4], 99.6%; in [5], 98.3%; in assay [6], 91.7%. Moreover, the growth in assay [7] is 99.1%; in assay [8], 90.1%; in assay [9], 95.3%; in assay [10], 111%; in assay [11] it was 81.9%; in assay [12], 107%. The growth in [13] is 99.2%; in assay [14], 78.4%; in assay [15], 109%; in assay [16] it was 106%; in assay [20] it was 99.7%; in assay [18], 95%.
